# Measured values: PubChem BioAssay AID1159580 (chemical genetic matrix, 2015)
# Several values for one entry are separate records, joined by “and”; a condition that tells them apart may be missing. Equal entries are not always repeated. Hit rate of the full screen: of about 5,500 compounds, about 2,000 (36%) were called active. About 18% were inconclusive and are not listed. Cut-off read from the data, not from the text of the source: active = normalized growth mostly below about 0.91 (no sharp cut-off); inconclusive = no clear call, values can overlap the other calls; inactive = mostly above about 0.92. The list shows a part of the results. A structure can be active in one record and inactive in another.
# Assay: chemical genetic growth profiling, strain panel (AID 1159580);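 note: tested at 20 µM; growth read once vehicle control cultures reached saturation at 30 °C; 1 = growth at the plate median or of vehicle wells; lower values mean less growth of the strain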
# Settings: growth OD
# [1] = S. cerevisiae deletion strains, locus YAL013W, strain DEP1, stronger effect = lower value
# [2] = S. cerevisiae deletion strains, locus YAL040C, strain CLN3, stronger effect = lower value
# [3] = S. cerevisiae deletion strains, locus YCL061C, strain MRC1 (second series), stronger effect = lower value
# [4] = S. cerevisiae deletion strains, locus YDR363W, strain ESC2, stronger effect = lower value
# [5] = S. cerevisiae deletion strains, locus YER002W, strain NOP16, stronger effect = lower value
# [6] = S. cerevisiae deletion strains, locus YJR075W, strain HOC1, stronger effect = lower value
# [7] = S. cerevisiae deletion strains, locus YNL153C, strain GIM3, stronger effect = lower value
# [8] = S. cerevisiae deletion strains, locus YNL175C, strain NOP13, stronger effect = lower value
# [9] = S. cerevisiae deletion strains, locus YNL197C, strain WHI3, stronger effect = lower value
# [10] = S. cerevisiae deletion strains, locus YNL224C, strain SQS1, stronger effect = lower value
# [11] = S. cerevisiae deletion strains, locus YOR083W, strain WHI5 (second series), stronger effect = lower value
# [12] = S. cerevisiae deletion strains, locus YPL055C, strain LGE1, stronger effect = lower value
# [13] = S. cerevisiae deletion strains, locus YDL101C, strain DUN1, stronger effect = lower value
# [14] = S. cerevisiae deletion strains, locus YDR150W, strain NUM1, stronger effect = lower value
# [15] = S. cerevisiae deletion strains, locus YHR030C, strain SLT2, stronger effect = lower value
# [16] = S. cerevisiae deletion strains, locus YPL241C, strain CIN2, stronger effect = lower value
structure (smiles),measurement,setting,value
CC(C)[C@@H](CO)Nc1nc(Nc2cccc(Cl)c2)c2ncn(C(C)C)c2n1,normalized growth,[1],1.01 (inactive)
same,normalized growth,[2],1.01 (inactive)
same,normalized growth,[3],1.01 (inactive)
same,normalized growth,[4],1.02 (inactive)
same,normalized growth,[5],1.04 (inactive)
same,normalized growth,[6],1.02 (inactive)
same,normalized growth,[7],0.894 (inactive)
same,normalized growth,[8],0.982 (inactive)
same,normalized growth,[9],0.994 (inactive)
same,normalized growth,[10],0.989 (inactive)
same,normalized growth,[11],0.913 (inactive)
same,normalized growth,[12],1.02 (inactive)
COc1cc2ncnc(Nc3cccc(Cl)c3)c2cc1OC,normalized growth,[1],0.962 (inactive) and 0.936 (inactive)
same,normalized growth,[2],1.03 (inactive)
same,normalized growth,"S. cerevisiae deletion strains, locus YBR229C, strain ROT2, stronger effect = lower value",0.962 (inactive)
same,normalized growth,[3],0.987 (inactive)
same,normalized growth,"S. cerevisiae deletion strains, locus YCL061C, strain MRC1, stronger effect = lower value",0.956 (inactive)
same,normalized growth,[13],0.985 (inactive)
same,normalized growth,"S. cerevisiae deletion strains, locus YDL134C, strain PPH21, stronger effect = lower value",0.877 (active)
same,normalized growth,[14],0.915 (inactive) and 0.999 (inactive)
same,normalized growth,[4],0.968 (inactive)
same,normalized growth,"S. cerevisiae deletion strains, locus YEL061C, strain CIN8, stronger effect = lower value",0.834 (active)
same,normalized growth,[5],0.976 (inactive)
same,normalized growth,"S. cerevisiae deletion strains, locus YGR078C, strain PAC10, stronger effect = lower value",0.968 (inactive) and 0.958 (inactive)
same,normalized growth,"S. cerevisiae deletion strains, locus YGR229C, strain SMI1, stronger effect = lower value",0.97 (inactive)
same,normalized growth,[15],0.882 (inactive)
same,normalized growth,"S. cerevisiae deletion strains, locus YHR087W, strain rtc3, stronger effect = lower value",0.95 (inactive)
same,normalized growth,[6],0.906 (inactive)
same,normalized growth,"S. cerevisiae deletion strains, locus YLR039C, strain RIC1, stronger effect = lower value",1.03 (inactive)
same,normalized growth,"S. cerevisiae deletion strains, locus YLR058C, strain SHM2 (second series), stronger effect = lower value",0.981 (inactive)
same,normalized growth,"S. cerevisiae deletion strains, locus YLR085C, strain ARP6, stronger effect = lower value",0.46 (active)
same,normalized growth,"S. cerevisiae deletion strains, locus YLR262C, strain YPT6, stronger effect = lower value",1.02 (inactive)
same,normalized growth,"S. cerevisiae deletion strains, locus YML094W, strain GIM5, stronger effect = lower value",0.828 (active)
same,normalized growth,"S. cerevisiae deletion strains, locus YMR219W, strain ESC1, stronger effect = lower value",0.986 (inactive)
same,normalized growth,"S. cerevisiae deletion strains, locus YMR263W, strain SAP30, stronger effect = lower value",0.91 (inactive)
same,normalized growth,"S. cerevisiae deletion strains, locus YMR307W, strain GAS1, stronger effect = lower value",0.562 (active) and 0.979 (inactive)
same,normalized growth,[7],0.974 (inactive)
same,normalized growth,[8],0.954 (inactive)
same,normalized growth,[9],0.982 (inactive)
same,normalized growth,[10],0.965 (inactive)
same,normalized growth,"S. cerevisiae deletion strains, locus YNL298W, strain CLA4 (second series), stronger effect = lower value",0.883 (inactive)
same,normalized growth,"S. cerevisiae deletion strains, locus YNL322C, strain KRE1, stronger effect = lower value",0.99 (inactive)
same,normalized growth,"S. cerevisiae deletion strains, locus YNR030W, strain Alg12, stronger effect = lower value",0.82 (active)
same,normalized growth,[11],0.89 (inactive)
same,normalized growth,[12],0.815 (inactive) and 0.967 (inactive)
same,normalized growth,[16],0.831 (active)
same,normalized growth,"S. cerevisiae deletion strains, locus YPR135W, strain CTF4, stronger effect = lower value",0.533 (active)
same,normalized growth,"S. cerevisiae strains, strain wild type, stronger effect = lower value",0.926 (inactive)
CN(C)c1cc2c(Nc3ccc4c(cnn4Cc4ccccc4)c3)ncnc2cn1,normalized growth,[1],0.994 (inactive)
same,normalized growth,[2],0.971 (inactive)
same,normalized growth,[3],1.01 (inactive)
same,normalized growth,[14],1.01 (inactive)
same,normalized growth,[4],0.998 (inactive)
same,normalized growth,[5],0.98 (inactive)
same,normalized growth,[6],1.01 (inactive)
same,normalized growth,"S. cerevisiae deletion strains, locus YNL128W, strain TEP1, stronger effect = lower value",1 (inactive)
same,normalized growth,[8],0.995 (inactive)
same,normalized growth,[9],1 (inactive)
same,normalized growth,[10],1.02 (inactive)
same,normalized growth,[11],0.954 (inactive)
same,normalized growth,[16],1 (inactive)
COc1cc(C2CC(=S)Nc3ccccc3S2)cc(OC)c1OC (configuration not stated),normalized growth,"S. cerevisiae deletion strains, locus YAR019C, strain CDC15, stronger effect = lower value",0.99 (inactive)
same,normalized growth,"S. cerevisiae deletion strains, locus YBL105C, strain PKC1, stronger effect = lower value",0.986 (inactive)
same,normalized growth,"S. cerevisiae deletion strains, locus YBR135W, strain CKS1, stronger effect = lower value",0.993 (inactive)
same,normalized growth,"S. cerevisiae deletion strains, locus YBR136W, strain MEC1, stronger effect = lower value",0.992 (inactive)
same,normalized growth,"S. cerevisiae deletion strains, locus YBR160W, strain CDC28, stronger effect = lower value",1 (inactive)
same,normalized growth,"S. cerevisiae deletion strains, locus YDL017W, strain CDC7, stronger effect = lower value",0.998 (inactive)
same,normalized growth,"S. cerevisiae deletion strains, locus YDL028C, strain MPS1, stronger effect = lower value",0.981 (inactive)
same,normalized growth,[13],0.987 (inactive)
same,normalized growth,"S. cerevisiae deletion strains, locus YDL108W, strain KIN28, stronger effect = lower value",0.978 (inactive)
same,normalized growth,"S. cerevisiae deletion strains, locus YDL132W, strain cdc53, stronger effect = lower value",0.999 (inactive)
same,normalized growth,"S. cerevisiae deletion strains, locus YDL214C, strain PRR2, stronger effect = lower value",0.923 (inactive)
same,normalized growth,"S. cerevisiae deletion strains, locus YDR052C, strain DBF4, stronger effect = lower value",0.995 (inactive)
same,normalized growth,"S. cerevisiae deletion strains, locus YDR054C, strain cdc34, stronger effect = lower value",0.986 (inactive)
same,normalized growth,"S. cerevisiae deletion strains, locus YDR226W, strain ADK1, stronger effect = lower value",0.99 (inactive)
same,normalized growth,"S. cerevisiae deletion strains, locus YDR477W, strain SNF1, stronger effect = lower value",0.969 (inactive)
same,normalized growth,"S. cerevisiae deletion strains, locus YER123W, strain YCK3, stronger effect = lower value",0.881 (inactive)
same,normalized growth,"S. cerevisiae deletion strains, locus YER133W, strain GLC7, stronger effect = lower value",0.941 (inactive)
same,normalized growth,"S. cerevisiae deletion strains, locus YFL009W, strain cdc4, stronger effect = lower value",0.988 (inactive)
same,normalized growth,"S. cerevisiae deletion strains, locus YFL029C, strain CAK1, stronger effect = lower value",0.988 (inactive)
same,normalized growth,"S. cerevisiae deletion strains, locus YFR003C, strain YPI1, stronger effect = lower value",0.99 (inactive)
same,normalized growth,"S. cerevisiae deletion strains, locus YFR019W, strain FAB1, stronger effect = lower value",0.945 (inactive)
same,normalized growth,"S. cerevisiae deletion strains, locus YFR028C, strain CDC14, stronger effect = lower value",0.993 (inactive)
same,normalized growth,"S. cerevisiae deletion strains, locus YGR040W, strain KSS1, stronger effect = lower value",0.94 (inactive)
same,normalized growth,"S. cerevisiae deletion strains, locus YGR052W, strain FMP48, stronger effect = lower value",1.02 (inactive)
same,normalized growth,"S. cerevisiae deletion strains, locus YGR092W, strain DBF2, stronger effect = lower value",0.94 (inactive)
same,normalized growth,[15],1.07 (inactive)
same,normalized growth,"S. cerevisiae deletion strains, locus YHR079C, strain IRE1, stronger effect = lower value",1.04 (inactive)
same,normalized growth,"S. cerevisiae deletion strains, locus YHR082C, strain KSP1, stronger effect = lower value",1.06 (inactive)
same,normalized growth,"S. cerevisiae deletion strains, locus YHR205W, strain SCH9, stronger effect = lower value",0.974 (inactive)
same,normalized growth,"S. cerevisiae deletion strains, locus YIL147C, strain SLN1, stronger effect = lower value",0.98 (inactive)
same,normalized growth,"S. cerevisiae deletion strains, locus YJL095W, strain BCK1, stronger effect = lower value",1.08 (inactive)
same,normalized growth,"S. cerevisiae deletion strains, locus YJL128C, strain PBS2, stronger effect = lower value",0.942 (inactive)
same,normalized growth,"S. cerevisiae deletion strains, locus YJL157C, strain FAR1, stronger effect = lower value",0.928 (inactive)
same,normalized growth,"S. cerevisiae deletion strains, locus YJR016C, strain ILV3, stronger effect = lower value",1 (inactive)
same,normalized growth,"S. cerevisiae deletion strains, locus YJR066W, strain TOR1 (second series), stronger effect = lower value",0.937 (inactive)
same,normalized growth,"S. cerevisiae deletion strains, locus YJR066W, strain TOR1, stronger effect = lower value",1.08 (inactive)
same,normalized growth,"S. cerevisiae deletion strains, locus YKL048C, strain ELM1, stronger effect = lower value",0.975 (inactive)
same,normalized growth,"S. cerevisiae deletion strains, locus YKL067W, strain YNK1, stronger effect = lower value",0.946 (inactive)
same,normalized growth,"S. cerevisiae deletion strains, locus YKL101W, strain HSL1, stronger effect = lower value",0.951 (inactive)
same,normalized growth,"S. cerevisiae deletion strains, locus YKL193C, strain SDS22, stronger effect = lower value",0.994 (inactive)
same,normalized growth,"S. cerevisiae deletion strains, locus YKL203C, strain TOR2, stronger effect = lower value",1.03 (inactive)
same,normalized growth,"S. cerevisiae deletion strains, locus YLR113W, strain HOG1, stronger effect = lower value",1 (inactive)
same,normalized growth,"S. cerevisiae deletion strains, locus YLR133W, strain CKI1, stronger effect = lower value",0.978 (inactive)
same,normalized growth,"S. cerevisiae deletion strains, locus YLR403W, strain SFP1, stronger effect = lower value",0.967 (inactive)
same,normalized growth,"S. cerevisiae deletion strains, locus YML070W, strain DAK1, stronger effect = lower value",0.914 (inactive)
same,normalized growth,"S. cerevisiae deletion strains, locus YMR001C, strain CDC5, stronger effect = lower value",0.993 (inactive)
same,normalized growth,"S. cerevisiae deletion strains, locus YMR205C, strain PFK2 (second series), stronger effect = lower value",0.95 (inactive)
same,normalized growth,"S. cerevisiae deletion strains, locus YMR277W, strain FCP1, stronger effect = lower value",0.999 (inactive)
same,normalized growth,"S. cerevisiae deletion strains, locus YNL006W, strain LST8, stronger effect = lower value",0.994 (inactive)
same,normalized growth,"S. cerevisiae deletion strains, locus YNL020C, strain ARK1, stronger effect = lower value",0.961 (inactive)
same,normalized growth,"S. cerevisiae deletion strains, locus YNL161W, strain CBK1, stronger effect = lower value",0.995 (inactive)
same,normalized growth,"S. cerevisiae deletion strains, locus YNL183C, strain NPR1, stronger effect = lower value",1.06 (inactive)
same,normalized growth,"S. cerevisiae deletion strains, locus YNL207W, strain RIO2, stronger effect = lower value",0.987 (inactive)
same,normalized growth,"S. cerevisiae deletion strains, locus YNL222W, strain SSU72, stronger effect = lower value",0.974 (inactive)
same,normalized growth,"S. cerevisiae deletion strains, locus YNL307C, strain MCK1 (second series), stronger effect = lower value",0.963 (inactive)
same,normalized growth,"S. cerevisiae deletion strains, locus YOL078W, strain AVO1, stronger effect = lower value",0.985 (inactive)
same,normalized growth,"S. cerevisiae deletion strains, locus YOL136C, strain PFK27, stronger effect = lower value",0.939 (inactive)
same,normalized growth,"S. cerevisiae deletion strains, locus YOR061W, strain CKA2, stronger effect = lower value",0.944 (inactive)
same,normalized growth,"S. cerevisiae deletion strains, locus YOR119C, strain RIO1, stronger effect = lower value",1.01 (inactive)
same,normalized growth,"S. cerevisiae deletion strains, locus YOR231W, strain MKK1, stronger effect = lower value",1.03 (inactive)
same,normalized growth,"S. cerevisiae deletion strains, locus YOR329C, strain SCD5, stronger effect = lower value",0.999 (inactive)
same,normalized growth,"S. cerevisiae deletion strains, locus YPL031C, strain PHO85, stronger effect = lower value",0.953 (inactive)
same,normalized growth,"S. cerevisiae deletion strains, locus YPL153C, strain RAD53, stronger effect = lower value",0.945 (inactive)
same,normalized growth,"S. cerevisiae deletion strains, locus YPL204W, strain HRR25, stronger effect = lower value",0.962 (inactive)
same,normalized growth,"S. cerevisiae deletion strains, locus YPL209C, strain IPL1, stronger effect = lower value",0.983 (inactive)
same,normalized growth,"S. cerevisiae deletion strains, locus YPL256C, strain CLN2, stronger effect = lower value",1.05 (inactive)
same,normalized growth,"S. cerevisiae deletion strains, locus YPR025C, strain CCL1, stronger effect = lower value",0.994 (inactive)
same,normalized growth,"S. cerevisiae deletion strains, locus YPR106W, strain ISR1, stronger effect = lower value",0.992 (inactive)
same,normalized growth,"S. cerevisiae deletion strains, locus YPR111W, strain DBF20, stronger effect = lower value",0.981 (inactive)
same,normalized growth,"S. cerevisiae deletion strains, strain NNK1, stronger effect = lower value",0.988 (inactive)
same,normalized growth,"S. cerevisiae deletion strains, strain TSCII, stronger effect = lower value",0.999 (inactive)
